Source: PubChem
D2 PAM-1: HTS Assay for Positive Allosteric Modulators of the Human D2 Dopamine Receptor: Primary Screen for Potentiators | hit rate 0.34% among 340,000 | potentiation, % at 10 µM | AID 485347, 2010 | D(2) dopamine receptor (Homo sapiens), P14416 | HEK293 T-REx D2, calcium flux, EC20 dopamine potentiation;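 active = potentiation over 3 SD above the plate norm, cut at about 30% in these data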; note: 0% is about no effect
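Tetracycline-induced Hek293 Trex D2 cells, force-coupled to calcium, loaded with no-wash calcium dye. Compound added with 180 s kinetic read for agonism, then EC20 dopamine and a further 180 s read for potentiation.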
D2 ag-1: Beta-Arrestin HTS for Positive Allosteric Modulators of the Human D2 Dopamine Receptor: Agonists; DiscoveRx PathHunter D2 beta-arrestin, luminescence, 90 min; 100% = 57 uM dopamine signal; activation, % (no concentration beside the values); AID 624465, 2012; hit rate 0.084% among 360,000; in the data active = activation above about 40%; inconclusive = between about 15% and that limit
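Agonist mode: compounds alone added to overnight-plated D2 PathHunter cells for 90 min at 37 C, with 57 uM final dopamine (EC100) defining full response. Beta-arrestin recruitment detected by chemiluminescent reagent, read after 1 h at ambient temperature.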
D2 antagonist: HTS Assay for Allosteric Antagonists of the Human D2 Dopamine Receptor: Primary Screen for Antagonists; D(2) dopamine receptor (Homo sapiens), P14416; HEK293 TREx D2 cells, calcium flux, dopamine EC80; inhibition, % at 10 µM; hit rate 2% among 340,000; AID 485344, 2010; in the data active = inhibition above about 30%; inactive = below that, where a call was filed; note: 0% is about no effect
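Tetracycline-induced HEK293 T-REx cells expressing D2 force-coupled to calcium signalling were dye-loaded, exposed to compound for 180 s, then challenged with an EC80 of dopamine; calcium flux was followed kinetically for a further 180 s.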
D2 PAM-2: Beta-Arrestin HTS for Positive Allosteric Modulators of the Human D2 Dopamine Receptor: Potentiators. DiscoveRx D2 beta-arrestin cells, luminescence, 90 min; 100% = 57 uM dopamine signal. potentiation, % (concentration not given with the values). hit rate 0.23% among 360,000; in the data active = potentiation above about 50%; inconclusive = mostly about 30% to 49%
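PathHunter beta-arrestin assay in DiscoveRx D2 cells. Compounds were added with an EC20 of dopamine (50 nM final) for 90 min at 37 deg C. Luminescence was read 1 h after detection reagent, with 57 uM dopamine as the EC100 control.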
D2 ag-2: HTS Assay for Allosteric Agonists of the Human D2 Dopamine Receptor: Primary Screen for Agonists; D(2) dopamine receptor (Homo sapiens), P14416; HEK293 T-REx D2 cells, calcium flux agonist mode; activation, % at 2 µM; hit rate 0.53% among 340,000; AID 485358, 2010;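 active = activation over 3 SD above normal in the single-dose calcium agonist read, cut at about 30% in these data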; note: 0% is about no effect
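HEK293 Trex D2 cells, tetracycline-induced, o/n 30 C 5% CO2; no-wash Ca dye, RT 30–90 min; 10-cycle baseline, 23 nl cpd added, kinetic Ca read 180 s; agonist hits = positive Ca response.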
D3 ag: qHTS of D3 Dopamine Receptor Agonist: D3 Dopamine Receptor B-arrestin Agonist Confirmatory Assay; DiscoveRx D3 beta-arrestin cells, luminescence, 90 min; shares compounds with D2 ag-2; Potency, µM (top dose mostly 76.9 µM), for the others: top-dose activation, most hits filed as activators; hit rate 4% among 2,300;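 note: potency is the fitted concentration of half-maximal effect; 100% = dopamine control response; nearly all actives have a fitted effect of over 70% in size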
Target sequence (P35462 whole entry, looked up): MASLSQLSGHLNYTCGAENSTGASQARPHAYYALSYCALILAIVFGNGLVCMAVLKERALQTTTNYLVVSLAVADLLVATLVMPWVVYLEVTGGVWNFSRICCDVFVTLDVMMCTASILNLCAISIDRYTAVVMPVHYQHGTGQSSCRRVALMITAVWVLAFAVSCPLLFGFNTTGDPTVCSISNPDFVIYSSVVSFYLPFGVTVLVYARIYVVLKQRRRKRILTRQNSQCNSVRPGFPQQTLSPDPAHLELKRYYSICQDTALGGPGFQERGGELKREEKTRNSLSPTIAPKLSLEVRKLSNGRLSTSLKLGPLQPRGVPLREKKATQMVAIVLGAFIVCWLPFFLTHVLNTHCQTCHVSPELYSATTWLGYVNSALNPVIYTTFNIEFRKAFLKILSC
D2 ag-3: qHTS of D3 Dopamine Receptor Agonist: D2 Dopamine Receptor B-arrestin Agonist Counterscreen. shares compounds with D2 ag-2. Potency, µM (series often up to 76.9 µM), without a hit: at the top dose activation, most hits filed as activators. hit rate 5.9% among 2,300. DiscoveRx PathHunter D2 beta-arrestin, luminescence, 90 min; response scale: percent relative to full dopamine signal; note: potency is the fitted concentration of half-maximal effect; % of control where 0% means no effect; nearly all actives have a fitted effect of over 70% in size
* marks the source's active call; other numbers are inactive results; ? = inconclusive; · = no result shown. Hits are enriched below; roughly 2.4% of the tested compounds scored in any of these assays. Unless noted, calls come from the whole dose curve; as a rule, active = well fitted activation curve with a large enough effect; inconclusive = small, poorly fitted or top-dose-only effect; inactive = flat fitted curve, though single readings scatter.

SMILES	D2 PAM-1	D2 ag-1	D2 antagonist	D2 PAM-2	D2 ag-2	D3 ag	D2 ag-3
O=C(O)CCCC(=O)Nc1cccc(C(F)(F)F)c1	-2.6	-1.4	11.8	-2.2	0.1	·	·
O=C(CN1CCN(c2ccccn2)CC1)Nc1ccc(F)cc1F	-17.0	10.6	24.8	-0.8	59.4*	29.8%	?
O=C(Cc1ccc([N+](=O)[O-])cc1)Nc1ccc(Cl)cc1	-15.7	12.6	15.1	-9.4	2.1	·	·
O=C(CCN1C(=O)COc2ccccc21)NCCCN1CCN(c2ccccc2F)CC1	-26.3	13.8	82.0*	-13.8	69.2*	17.1%	19.2%
CCCC(=O)Nc1ccc2c(c1)nc(CCN1CCN(c3ccccn3)CC1)n2C	-21.8	7.7	46.8*	-9.9	67.3*	?	?
O=C(Cn1c(=O)c2cccn2c2ccc(F)cc21)N1CCN(c2ccccc2F)CC1	·	·	·	·	0.1	·	·
COc1ccc([N+](=O)[O-])c(OC)c1C(=O)Nc1ccc(F)cc1F	0.7	-0.3	22.4	-10.4	-0.4	-6.4%	-2.0%
O=C(C1CCN(S(=O)(=O)c2ccc(Cl)c(C(F)(F)F)c2)CC1)N1CCC1	1.3	5.4	-8.6	-0.6	0.7	0.5%	0.6%
O=C(C[n+]1ccccc1)N/N=C/c1cccc(Cl)c1Cl	8.5	-6.5	-10.9	-7.3	1.0	·	·
O=C(CCSc1ccc(F)cc1)NNC(=O)c1ccccc1Cl	0.2	5.4	-18.8	-3.5	0.4	-3.7%	0.9%
Cc1ccccc1N(CC(N)=O)S(C)(=O)=O	3.8	0.9	-1.1	-13.5	0.5	·	·
COc1ccc(CCNC(=O)C2C3CCC(C3)C2C(=O)O)cc1OC (stereo not drawn)	3.8	7.2	-3.7	-2.8	0.2	·	·
CCCN(C(=O)COc1cc(=O)n(CC)c2ccccc12)c1ccc(C(C)C)cc1	1.1	·	·	·	-0.5	·	·
CCC(NC(C)C)C(O)c1ccc(O)c(O)c1 (stereo not drawn)	7.8	-0.8	23.9	-0.2	13.1	?	12.4%
Cn1c(CCN2CCN(c3ccccn3)CC2)nc2cc(NC(=O)COc3ccccc3)ccc21	0.9	5.6	47.0*	2.1	-0.8	?	?
CN(CC(=O)NNC(=O)CNC(=O)c1cccs1)S(=O)(=O)c1ccc(Cl)cc1	-4.4	1.6	10.5	-27.7	41.8*	-4.9%	4.9%
CCOc1ccc(CCNC(=O)CCn2c(=O)c3cccn3c3ccc(F)cc32)cc1OCC	2.1	·	·	·	0.7	·	·
COc1ccccc1NC(=O)c1nnn(CC(=O)Nc2ccccc2)c1N	3.0	-0.5	13.6	-1.8	0.4	·	·
CCOC(=O)c1cc(S(=O)(=O)Nc2ccccc2OCC)[nH]n1	3.8	·	·	·	·	·	·
CN(CC(=O)Nc1ccc(Cl)c(C(F)(F)F)c1)C(=O)C1CC(=O)N(CCc2ccccc2)C1 (stereo not drawn)	3.8	-0.2	-4.9	-35.9	1.2	-1.9%	1.8%
O=C(CN1CCN(c2ccc(O)cc2)CC1)Nc1ccc2c(c1)OCCCO2	-12.5	6.8	1.1	14.9	34.7*	39.8µM*	35.5µM*
COc1ccc2c(c1)CCc1c(C(=O)Nc3c(C)nn(Cc4ccc(C)cc4)c3C)noc1-2	8.0	·	·	·	-1.0	·	·
Nc1c(C(=O)c2ccc(Cl)cc2)sc2nsc(SCCN3CCOCC3)c12	10.9	-0.8	-7.7	-4.5	16.2	2.1%	2.5%
COc1ccc(OC)c(NC(=O)CN(C)S(=O)(=O)c2ccc3[nH]c4c(c3c2)CCCC4)c1	-3.7	·	·	·	-0.8	·	·
Cc1ccc(NC(=O)c2oc3ccc(S(=O)(=O)N4CCCCCC4)cc3c2C)c(C)c1	13.5	·	·	·	0.0	·	·
SMILES	D2 PAM-1	D2 ag-1	D2 antagonist	D2 PAM-2	D2 ag-2	D3 ag	D2 ag-3
COc1ccc(OC)c2sc(N3CCN(C(=O)c4ccc5c(c4)CCCC5)CC3)nc12	-1.4	·	·	·	0.0	·	·
O=Cc1ccc(-c2cccs2)s1	·	-1.1	·	-18.5	·	·	·
CCOC(=O)N1CCN(C(=O)c2cnn(-c3cccc(F)c3)c2-n2cccc2)CC1	10.9	·	·	·	·	·	·
CC(=O)Nc1cccc(NC(=O)C2CC(=O)N(C3CCCCC3)C2)c1 (stereo not drawn)	-1.7	0.4	2.9	3.6	-0.7	·	·
CCOc1ccc(CCNC(=O)c2ccc3c(c2)N(Cc2ccc(F)cc2)CCS3)cc1	3.6	·	·	·	·	·	·
CN(C)c1ccc(C#Cc2ccc3cc(CCO)oc(=O)c3c2)cc1	-4.2	-1.3	-12.2	-4.8	-1.2	12.4%	2.7%
CSCCC(NC(=O)COc1ccccc1)C(=O)N1CC(C)OC(C)C1 (stereo not drawn)	-4.4	-1.8	-13.9	-0.9	0.4	-5.8%	-2.2%
Cc1ccc(C(=O)O/N=C/c2c(Cl)n(C)c3ccccc23)cc1	-1.2	1.7	5.2	-11.8	-0.5	·	·
CCc1cc2c(cc3c(=O)n(CC(=O)N4CCCCC4)nc(CC)n32)s1	-0.8	·	·	·	-0.3	·	·
Cc1ccc(S(=O)(=O)N(Cc2cccnc2)Cc2cc3ccccc3[nH]c2=O)cc1	2.5	-2.4	93.9*	3.9	0.0	-1.5%	1.5%
O=C(c1ccc2c(c1)OCO2)N1CCCC(c2ccccc2)C1 (stereo not drawn)	-4.5	1.6	54.6*	-6.7	23.0	23.1%	25.8%
OCCN1CCN(Cc2ccc3ccccc3c2)CC1	-11.5	-5.8	-2.1	-3.5	0.0	·	·
COc1ccc(OCCCCn2c(CO)nc3ccccc32)cc1	2.1	9.7	73.6*	2.8	0.7	5.4%	3.8%
CC(CCc1ccccc1)NCc1ccc(Cl)cc1Cl (stereo not drawn)	-26.4	13.8	45.0*	1.3	51.8*	16.4%	9.8%
